Here are results for 29 compounds from PubChem BioAssay (NCI).

Common to all, as to experiment: NCI-60 one-dose screen, 48 h (100 = growth as untreated, 0 = no growth, -100 = all killed)
Holding throughout (details): 10 µM unless noted

Test [1] deals with HCT-15 colon.
Test [2] has as its system HT29 colon.
Test [3] has as its system SNB-75 CNS.
For test [4], the system named is SNB-19 CNS.
Test [5] concerns U251 CNS.
Test [6] relates to PC-3 prostate.
Test [7] has as its system SK-MEL-5 melanoma.
The test system of test [8] is UACC-62 melanoma.
Test [9] relates to LOX IMVI melanoma.
Test [10] concerns SK-MEL-28 melanoma.

The structures appear in SMILES notation. About 83,000 compounds went through this panel and 20% of them were active in at least one assay; those are over-represented in the sample as a whole.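 Negative percent growth values reflect cell death: -40 means 40% of the cells present at the start died, and -100 means all died.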 Unmarked numbers belong to inactive results. Calls of active or inactive are those of the source. The calls were made as follows: active = growth percent below 10; inactive = the rest.

Take `CN1CCN(Cc2ccc(NC(=O)c3cncc(C#Cc4cnc(N)c5ncccc45)c3)cc2Cl)CC1`: the growth in test [1] was 63.8%; in test [2], 52.4%; in test [3], 105%; in test [4], 106%; in [5], -64.6% (active); in test [6], 91.6%. The growth in test [7] was 78.4%; in test [8], 98.5%; in [9], 86.5%.

For the compound `COc1ccc(-c2cc(-c3ccc(Nc4nc(Nc5ccc(Cl)cc5)nc(Nc5ccc(Cl)cc5)n4)cc3)no2)cc1`, the growth in test [1] is 76.1%; in test [2], 78.9%; in [3], 89.1%; in [4] it was 107%; in [5], 62.4%; in [6] it was 60.5%. In addition, the growth is 73% in test [7], 101% in [8], 76.3% in test [9] and 89.7% in test [10].

Consider `Cc1c(N2CCCCC2)[nH]c2ccccc12`, for which the growth was 131% in test [1]; 104% in test [2]; 117% in test [3]; 116% in [4]; 101% in test [5]; 70.5% in test [6]. Further, the growth in test [7] is 107%; in test [8] it was 110%; in test [9] it was 95.3%.

Turning to `COc1cc(C2CC(c3cccc(Nc4ccncc4)c3)=Nc3c(N)ncnc3N2)cc(OC)c1OC` (stereo not given), the growth in test [1] was 88.3%; in test [2] it was 98.1%; in test [3], 83.8%; in [4], 93.8%; in test [5], 77.7%; in test [6], 93.8%. For the same compound, the results for the growth in test [7], in test [8] and in test [9] were 93.7%, 87.3% and 91.3%, respectively.

In the case of `C(CCCSC1=NCCN1)CCSC1=NCCN1`, the growth is 102% in test [1]; 95% in test [2]; 91.4% in test [3]; 114% in [4]; 98.2% in test [5]; 64.7% in test [6]. Besides, the growth was 107% in test [7], 107% in test [8] and 99.1% in test [9].

Consider `N#C/C(=C\c1cccc2cnccc12)N1N=NC2C=CC=CC21` (stereo not given), for which the growth was 13.5% in test [1]; 12.7% in test [2]; 7.27% (active) in test [3]; 66% in test [4]; 70.6% in test [5]; 47.9% in test [6]. Moreover, the results for the growth in test [7], in [8] and in test [9] were 46.4%, 37.1% and 11.7%, respectively.

`CCN1C(=O)N(CC)C2C1NC(=S)N2/N=C/C=C/c1cccs1` (stereo not given): the growth in test [1] was 15.5%; in test [2], 5.58% (active); in test [3], 1.94% (active); in test [4], 27%; in [5], 18.4%; in test [6] it was 35.2%. In addition, the growth in [7] is 23.4%; in test [8] it was 24.5%; in test [9], 26.7%.

With `COC(=O)CNC(=O)c1ccc(NC(=O)c2[nH]c(C)c(Cl)c2Cl)c(O[C@H]2CCNC2)c1`, the growth in test [1] was 107%; in test [2], 108%; in test [3], 94.8%; in test [4], 102%; in test [5] it was 101%; in test [6], 96.8%. Further, the growth is 101% in test [7], 98.7% in test [8] and 94.4% in test [9].

For the compound `COc1cc2c(c(OC)c1OC)CCC(c1cccc(C(=O)Nc3ccc([N+](=O)[O-])cc3)c1)O2` (stereo not given), the growth in [1] is 54.5%; in test [2], 64%; in test [3], 66.7%; in test [4] it was 56.7%; in test [5], 57.7%; in [6], 27.1%. The values for the growth in test [7], in [8] and in test [9] were 15.4%, 31.4% and 52.9%, respectively.

Take `CC1=C(C(=O)c2ccccc2)C(c2ccc3c(c2)OCO3)NC(=S)N1` (stereo not given): the growth is 33.7% in test [1]; 18.5% in test [2]; -1.4% (active) in [3]; 63.8% in test [4]; 37.5% in test [5]; 61.5% in test [6]. Moreover, the growth in [7] was 28.2%; in [8], 51.6%; in [9], 36.2%.

Regarding `Cc1c(-c2cnc3ccc(Cl)cc3c2C(=O)O)nnn1-c1ccc(Cl)cc1`, the growth is 104% in test [1]; 101% in [2]; 95.3% in [3]; 93.1% in [4]; 97.3% in test [5]; 98.5% in [6]. Besides, the growth in test [7] is 106%; in test [8], 82.5%; in test [9] it was 98.8%; in test [10], 105%.

For `O=C(CNc1ncco1)Nc1ccc(S(=O)(=O)c2ccc(NC(=O)CNc3ncco3)cc2)cc1`, the growth was -49.6% (active) in test [1]; -93.2% (active) in [2]; 42.1% in [3]; 19.7% in test [4]; -92.1% (active) in [5]; 40.1% in [6]. For the same compound, the values for the growth in [7], in [8] and in test [9] were -60.4% (active), -19.9% (active) and -81.8% (active), respectively.

Regarding `NCCCCCNc1noc(Cc2c[nH]c3cc(Br)ccc23)n1`, the growth is 35.7% in [1]; 3.86% (active) in [2]; 0.268% (active) in test [3]; 46.2% in test [4]; 11.7% in test [5]; 9.96% (active) in [6]. The values for the growth in [7], in [8] and in [9] were 9.74% (active), 22.6% and 34.9%, respectively.

`CCCCCN(CCCCC)CC(O)c1c(Cl)ccc2ccccc12` (stereo not given): the growth is 55.8% in [1]; 31.4% in test [2]; 92% in test [3]; 92.3% in test [4]; 80.3% in test [5]; 75.2% in test [6]. For the same compound, the growth is 72.8% in [7], 59.7% in test [8], 71.6% in test [9] and 97.3% in [10].

As to `N#C/C(Sc1nc2sc3c(c2c(=O)n1Cc1ccccc1)CCCC3)=C1/SC=C(c2ccc(Cl)cc2)N1c1ccccc1`, the growth was 117% in test [1]; 98.7% in [2]; 71.2% in [3]; 82.3% in [4]; 72.8% in test [5]; 84.2% in [6]. The figures for the growth in [7], in [8] and in test [9] were 95.9%, 90.3% and 82.1%, respectively.

Consider `COc1nc2ccccc2cc1/C=[N+](\[O-])c1ccccc1`, for which the growth was 19% in test [1]; 70% in test [2]; 73% in test [3]; 81.8% in test [4]; 56% in test [5]; 60.3% in test [6]. For the same compound, the growth in test [7] was 73.4%; in [8] it was 62.8%; in test [9], 40.1%.

Turning to `COc1cc2c(cc1-c1c(C)noc1C)ncc1nc(C3CCOCC3)n(C3CCC(OC(F)F)CC3)c12` (stereo not given), the growth is 33.2% in [1]; 25.9% in test [2]; 12.9% in test [3]; 75.3% in [4]; 75.8% in [5]; 44.8% in test [6]. Moreover, the figures for the growth in test [7], in test [8] and in [9] were 27.2%, 25.4% and 24%, respectively.

`O=C(/C=C/C12c3ccccc3C(c3ccccc31)C1C(=O)NC(=O)C12)c1cccs1` (stereo not given): the growth in test [1] is 26.3%; in test [2], 22.6%; in [3] it was 17.1%; in test [4], 39.2%; in [5] it was 15.8%; in [6] it was 33.6%. Also, the growth in test [7] is 54.8%; in [8], 37.2%; in test [9] it was 28.6%.

Regarding `COC(=O)c1nc(-c2ccccc2)oc1S(=O)(=O)NCC(c1ccc(Cl)cc1)N1CCCCC1` (stereo not given), the growth was 49.1% in [1]; 45.8% in test [2]; 79% in [3]; 81.1% in test [4]; 59.6% in test [5]; 58.3% in test [6]. The growth in test [7] is 86%; in [8], 85.5%; in test [9] it was 43.9%.

As to `NC(=O)[C@@H]1Cc2ccccc2CN1C(=O)c1ccc2c(c1)Cc1ccccc1-2`, the growth in test [1] was 74.6%; in [2], 89.1%; in [3] it was 85.7%; in test [4] it was 86.7%; in test [5], 83%; in test [6], 61.9%. Moreover, the growth in test [7] is 46.6%; in [8], -36.9% (active); in test [9] it was 90.8%.

For the compound `COc1ccc2c(c1)c(-c1nc(-c3cn(C)c4ccncc34)cs1)cn2C`, the growth in test [1] is -22.1% (active); in test [2], -58.1% (active); in test [3], 120%; in test [4], 20.9%; in [5], -74.9% (active); in [6], -17.1% (active). The growth is -22.8% (active) in test [7], 107% in [8], -92.3% (active) in test [9] and 86.8% in test [10].

As for `COc1cccc(-c2nn(-c3ccccc3)cc2-c2ccnc(-c3cccnc3)c2)c1`, the growth was 89.6% in test [1]; 96.7% in [2]; 93% in test [3]; 97.6% in test [4]; 104% in test [5]; 70.6% in test [6]. Besides, the growth in test [7] is 81.2%; in test [8], 86.6%; in test [9], 87.4%.

Take `Nc1ccc(N)c2c1C(=O)c1cccc([N+](=O)[O-])c1C2=O`: the growth is 27.7% in test [1]; 44.7% in test [2]; 22.6% in [3]; 26.2% in test [4]; 33.7% in test [5]; 49.3% in test [6]. For the same compound, the growth is 23.8% in test [7], 5.05% (active) in test [8] and 22.4% in test [9].

`O=C1C(c2c(O)[nH]c3ncccc23)=Nc2ccccc21`: the growth in [1] was 77.9%; in test [2], 93.8%; in test [3], 68.1%; in test [4] it was 96.4%; in test [5] it was 88.2%; in [6] it was 73%. Further, the figures for the growth in test [7], in test [8] and in test [9] were 75.4%, 79.6% and 76.3%, respectively.

Regarding `O=c1c(Cc2ccc(F)cc2)cc(-c2ccccc2)nn1C/C(=N/O)c1ccccc1`, the growth in [1] was 44.5%; in [2], 20.3%; in test [3], 57.8%; in test [4] it was 58.3%; in test [5], 34.5%; in test [6], 25.9%. Further, the results for the growth in [7], in test [8] and in test [9] were 36.6%, 33.6% and 53.1%, respectively.

For the compound `O=c1n(C2OC(CO)C(O)C2O)ccc2nccn12` (stereo not given), the growth in test [1] is 105%; in test [2] it was 108%; in test [3] it was 95.5%; in test [4], 114%; in test [5] it was 99%; in test [6] it was 104%. In addition, the growth in test [7] was 114%; in [8], 111%; in [9] it was 111%.

As for `CC(=O)/C(Br)=C/c1ccc(Br)o1`, the growth in test [1] is 65.8%; in test [2], 62.4%; in [3], 92.6%; in test [4], 87.8%; in [5], 80.4%; in test [6] it was 80.8%. Further, the growth was -0.755% (active) in test [7], 85.9% in [8] and 38.7% in test [9].

Turning to `Cc1ccc(-c2nn(CC(=O)N3CCOCC3)c(N)c2C#N)cc1`, the growth in [1] is 105%; in test [2] it was 112%; in test [3], 89.4%; in [4], 97.4%; in [5], 99.4%; in [6], 100%. The results for the growth in test [7], in [8] and in [9] were 102%, 93.1% and 100%, respectively.

Turning to `CSc1nc(CC(C)C)c(C#N)c(=O)n1C`, the growth in [1] is 46.1%; in [2], 69.7%; in [3], 61%; in [4], 82.1%; in [5] it was 81.8%; in [6], 62.9%. In addition, the growth is 70.9% in test [7], 53.8% in [8] and 68.4% in test [9].
